Laboratory results from PMC11006913.
Numbering of substitutions follows the chain as printed.

Experiments:
Test in all cases: PBM; 200 nM protein, PBS
Conditions in all cases: dsDNA, one strand shown
CRX [1] = biological target: CRX (Homo sapiens, UniProt O43186 26-111)
ALX4 [2] = biological target: ALX4 (Homo sapiens, UniProt Q9H161 200-286)
PRRX1 [3] = biological target: PRRX1 (Homo sapiens, UniProt P54821 80-166, F113S)
ALX4 [4] = biological target: ALX4 (Homo sapiens, UniProt Q9H161 200-286, Q225E)
Chain of ALX4 (Homo sapiens, UniProt Q9H161 200-286, Q225E) (Q9H161 200-286 Q225E): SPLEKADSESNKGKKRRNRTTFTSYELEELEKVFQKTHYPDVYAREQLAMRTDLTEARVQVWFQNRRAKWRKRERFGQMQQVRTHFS

CRX [5] = biological target: CRX (Homo sapiens, UniProt O43186 26-111, E42D)
Chain of CRX (Homo sapiens, UniProt O43186 26-111, E42D) (O43186 26-111 E42D): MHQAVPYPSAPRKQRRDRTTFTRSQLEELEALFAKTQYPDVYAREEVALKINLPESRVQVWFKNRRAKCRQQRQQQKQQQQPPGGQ

CRX [6] = biological target: CRX (Homo sapiens, UniProt O43186 26-111, R41L)
Chain of CRX (Homo sapiens, UniProt O43186 26-111, R41L) (O43186 26-111 R41L): as the sequence (O43186 26-111 E42D) above, with R16L, D17E counted along it

PRRX1 [7] = biological target: PRRX1 (Homo sapiens, UniProt P54821 80-166)
Chain of PRRX1 (Homo sapiens, UniProt P54821 80-166) (P54821 80-166): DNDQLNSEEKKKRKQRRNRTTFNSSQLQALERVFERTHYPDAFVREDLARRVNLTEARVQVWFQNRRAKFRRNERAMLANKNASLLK

PAX4 [8] = biological target: T1, PAX4 (Homo sapiens, UniProt O43316 9-242, R200K)
T1 sequence: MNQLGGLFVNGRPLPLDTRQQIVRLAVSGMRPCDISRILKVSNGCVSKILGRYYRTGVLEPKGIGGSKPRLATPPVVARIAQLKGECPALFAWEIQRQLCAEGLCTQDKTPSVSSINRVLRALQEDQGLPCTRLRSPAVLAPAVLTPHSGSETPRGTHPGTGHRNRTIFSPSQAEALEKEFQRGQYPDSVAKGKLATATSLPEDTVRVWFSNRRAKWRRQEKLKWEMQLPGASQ

PAX4 [9] = biological target: T2, PAX4 (Homo sapiens, UniProt O43316 9-242)
T2 sequence: T1 sequence with K192R

PAX4 [10] = biological target: T3, PAX4 (Homo sapiens, UniProt O43316 9-242, R200Q)
T3 sequence: T1 sequence with K192Q

PITX2 = PITX2 (Homo sapiens, UniProt Q99697 72-157)
PAX4 [11] = biological target: T4, PAX4 (Homo sapiens, UniProt O43316 9-242, F177V)
T4 sequence: T1 sequence with F169V, K192R

HOXA7 [12] = biological target: HOXA7 (Homo sapiens, UniProt P31268 116-202)
Chain of HOXA7 (Homo sapiens, UniProt P31268 116-202) (P31268 116-202): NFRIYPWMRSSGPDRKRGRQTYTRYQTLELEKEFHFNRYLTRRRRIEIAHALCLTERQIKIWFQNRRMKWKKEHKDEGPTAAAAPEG

HOXA7 [13] = biological target: HOXA7 (Homo sapiens, UniProt P31268 116-202, W177C)
Chain of HOXA7 (Homo sapiens, UniProt P31268 116-202, W177C) (P31268 116-202 W177C): as the sequence (P31268 116-202) above, with W62C counted along it

MSX2 [14] = biological target: MSX2 (Homo sapiens, UniProt P35548 130-214, R199I)
Chain of MSX2 (Homo sapiens, UniProt P35548 130-214, R199I) (P35548 130-214 R199I): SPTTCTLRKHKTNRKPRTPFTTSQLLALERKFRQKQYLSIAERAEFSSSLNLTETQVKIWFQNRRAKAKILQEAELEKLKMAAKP

ALX1 [15] = biological target: ALX1 (Homo sapiens, UniProt Q15699 118-204, L144V)
Chain of ALX1 (Homo sapiens, UniProt Q15699 118-204, L144V) (Q15699 118-204 L144V): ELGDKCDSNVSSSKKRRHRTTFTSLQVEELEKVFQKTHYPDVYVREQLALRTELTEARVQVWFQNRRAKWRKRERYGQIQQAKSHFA

ALX1 [16] = biological target: ALX1 (Homo sapiens, UniProt Q15699 118-204, L144R)
Chain of ALX1 (Homo sapiens, UniProt Q15699 118-204, L144R) (Q15699 118-204 L144R): as the sequence (Q15699 118-204 L144V) above, with V27R counted along it

MSX2 [17] = biological target: MSX2 (Homo sapiens, UniProt P35548 130-214)
Chain of MSX2 (Homo sapiens, UniProt P35548 130-214) (P35548 130-214): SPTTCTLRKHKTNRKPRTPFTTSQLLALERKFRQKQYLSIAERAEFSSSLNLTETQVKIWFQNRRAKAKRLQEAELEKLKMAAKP

VAX1 [18] = biological target: VAX1 (Homo sapiens, UniProt Q5SQQ9 86-172)
Chain of VAX1 (Homo sapiens, UniProt Q5SQQ9 86-172) (Q5SQQ9 86-172): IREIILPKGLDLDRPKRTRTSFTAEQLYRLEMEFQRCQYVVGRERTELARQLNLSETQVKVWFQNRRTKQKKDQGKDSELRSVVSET

MSX2 [19] = biological target: MSX2 (Homo sapiens, UniProt P35548 130-214, F161Y)
Chain of MSX2 (Homo sapiens, UniProt P35548 130-214, F161Y) (P35548 130-214 F161Y): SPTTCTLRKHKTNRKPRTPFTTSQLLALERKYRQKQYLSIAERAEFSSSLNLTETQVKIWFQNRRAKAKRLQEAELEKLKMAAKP

VAX1 [20] = biological target: VAX1 (Homo sapiens, UniProt Q5SQQ9 86-172, T142I)
Chain of VAX1 (Homo sapiens, UniProt Q5SQQ9 86-172, T142I) (Q5SQQ9 86-172 T142I): as the sequence (Q5SQQ9 86-172) above, with T57I counted along it

ALX1 [21] = biological target: ALX1 (Homo sapiens, UniProt Q15699 118-204)
Chain of ALX1 (Homo sapiens, UniProt Q15699 118-204) (Q15699 118-204): as the sequence (Q15699 118-204 L144V) above, with V27L counted along it

VAX1 [22] = biological target: VAX1 (Homo sapiens, UniProt Q5SQQ9 86-172, K157R)
Chain of VAX1 (Homo sapiens, UniProt Q5SQQ9 86-172, K157R) (Q5SQQ9 86-172 K157R): as the sequence (Q5SQQ9 86-172) above, with K72R counted along it

HOXA2 [23] = biological target: HOXA2 (Homo sapiens, UniProt O43364 129-215, R185T)
Chain of HOXA2 (Homo sapiens, UniProt O43364 129-215, R185T) (O43364 129-215 R185T): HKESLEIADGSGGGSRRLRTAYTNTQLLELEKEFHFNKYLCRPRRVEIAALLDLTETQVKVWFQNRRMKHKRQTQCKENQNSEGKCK

HOXA2 [24] = biological target: HOXA2 (Homo sapiens, UniProt O43364 129-215, Y150S)
Chain of HOXA2 (Homo sapiens, UniProt O43364 129-215, Y150S) (O43364 129-215 Y150S): as the sequence (O43364 129-215 R185T) above, with Y22S, T57R counted along it

HOXA2 [25] = biological target: HOXA2 (Homo sapiens, UniProt O43364 129-215)
Chain of HOXA2 (Homo sapiens, UniProt O43364 129-215) (O43364 129-215): as the sequence (O43364 129-215 R185T) above, with T57R counted along it

PAX4 [26] = biological target: T5, PAX4 (Homo sapiens, UniProt O43316 9-242, F177Y)
T5 sequence: T1 sequence with F169Y, K192R

PAX4 [27] = biological target: T6, PAX4 (Homo sapiens, UniProt O43316 9-242, R227W)
T6 sequence: T1 sequence with K192R, R219W

NKX2-6 = biological target: T7, NKX2-6 (Homo sapiens, UniProt A6NCS4 118-204, R150C)
T7 sequence: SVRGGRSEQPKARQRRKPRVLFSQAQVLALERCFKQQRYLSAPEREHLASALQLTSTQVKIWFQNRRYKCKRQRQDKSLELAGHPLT

NKX3-2 [28] = biological target: NKX3-2 (Homo sapiens, UniProt P78367 192-278, P234S)
Chain of NKX3-2 (Homo sapiens, UniProt P78367 192-278, P234S) (P78367 192-278 P234S): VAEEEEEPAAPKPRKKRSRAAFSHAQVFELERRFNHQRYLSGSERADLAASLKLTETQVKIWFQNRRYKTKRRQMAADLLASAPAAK

NKX3-2 [29] = biological target: NKX3-2 (Homo sapiens, UniProt P78367 192-278)
Chain of NKX3-2 (Homo sapiens, UniProt P78367 192-278) (P78367 192-278): as the sequence (P78367 192-278 P234S) above, with S43P counted along it

Chain of CRX (Homo sapiens, UniProt O43186 26-111) (O43186 26-111): as the sequence (O43186 26-111 E42D) above, with D17E counted along it
Chain of ALX4 (Homo sapiens, UniProt Q9H161 200-286) (Q9H161 200-286): as the sequence (Q9H161 200-286 Q225E) above, with E26Q counted along it
Chain of PRRX1 (Homo sapiens, UniProt P54821 80-166, F113S) (P54821 80-166 F113S): as the sequence (P54821 80-166) above, with F34S counted along it

Which results are given for CCTCCCAC?
binding signal (CRX [1]): 8.12 upbm affinity estimate (log intensity, higher = more binding, comparable within an allelic series); binding signal (ALX4 [2]): 7.99 upbm affinity estimate (log intensity, higher = more binding, comparable within an allelic series); binding signal (PRRX1 [3]): 9.27 upbm affinity estimate (log intensity, higher = more binding, comparable within an allelic series); binding signal (ALX4 [4]): 8.07 upbm affinity estimate (log intensity, higher = more binding, comparable within an allelic series); binding signal (CRX [5]): 8.07 upbm affinity estimate (log intensity, higher = more binding, comparable within an allelic series); binding signal (CRX [6]): 8.16 upbm affinity estimate (log intensity, higher = more binding, comparable within an allelic series); binding signal (PRRX1 [7]): 9.17 upbm affinity estimate (log intensity, higher = more binding, comparable within an allelic series)

AAAGATTA was tested. Which binding signal (CRX [1]) did it give?
The binding signal was 12.9 upbm affinity estimate (log intensity, higher = more binding, comparable within an allelic series).

And the binding signal (PAX4 [8])?
The binding signal was 10.9 upbm affinity estimate (log intensity, higher = more binding, comparable within an allelic series).

What about the binding signal (PAX4 [9]) of the same sequence?
The binding signal was 11.2 upbm affinity estimate (log intensity, higher = more binding, comparable within an allelic series).

And the binding signal (CRX [5])?
The binding signal was 12.8 upbm affinity estimate (log intensity, higher = more binding, comparable within an allelic series).

What about the binding signal (PAX4 [10]) of the same sequence?
Its binding signal is 11.1 upbm affinity estimate (log intensity, higher = more binding, comparable within an allelic series).

What about the binding signal (PITX2) of the same sequence?
The binding signal was 12.3 upbm affinity estimate (log intensity, higher = more binding, comparable within an allelic series).

And the binding signal (PAX4 [11])?
The binding signal was 10.3 upbm affinity estimate (log intensity, higher = more binding, comparable within an allelic series).

What about the binding signal (CRX [6]) of the same sequence?
Its binding signal is 12.6 upbm affinity estimate (log intensity, higher = more binding, comparable within an allelic series).

For TGCGATAA, which binding signal (CRX [1]) is on record?
Its binding signal is 10.9 upbm affinity estimate (log intensity, higher = more binding, comparable within an allelic series).

And the binding signal (HOXA7 [12])?
The binding signal was 9.91 upbm affinity estimate (log intensity, higher = more binding, comparable within an allelic series).

What about the binding signal (CRX [5]) of the same sequence?
The binding signal was 10.5 upbm affinity estimate (log intensity, higher = more binding, comparable within an allelic series).

What about the binding signal (HOXA7 [13]) of the same sequence?
The binding signal was 8.8 upbm affinity estimate (log intensity, higher = more binding, comparable within an allelic series).

And the binding signal (CRX [6])?
Its binding signal is 10.4 upbm affinity estimate (log intensity, higher = more binding, comparable within an allelic series).

What does the source list for AGGCCTTA?
binding signal (CRX [1]): 10.1 upbm affinity estimate (log intensity, higher = more binding, comparable within an allelic series); binding signal (CRX [5]): 9.82 upbm affinity estimate (log intensity, higher = more binding, comparable within an allelic series)

How did the binding signal (CRX [1]) turn out when CACCGGAG was run?
Its binding signal is 8.14 upbm affinity estimate (log intensity, higher = more binding, comparable within an allelic series).

And the binding signal (ALX4 [2])?
Its binding signal is 8.15 upbm affinity estimate (log intensity, higher = more binding, comparable within an allelic series).

And the binding signal (ALX4 [4])?
The binding signal was 8.15 upbm affinity estimate (log intensity, higher = more binding, comparable within an allelic series).

And the binding signal (CRX [5])?
Its binding signal is 8.3 upbm affinity estimate (log intensity, higher = more binding, comparable within an allelic series).

What about the binding signal (CRX [6]) of the same sequence?
Its binding signal is 8.27 upbm affinity estimate (log intensity, higher = more binding, comparable within an allelic series).

What does the source list for CGCTCGCC?
binding signal (CRX [1]): 7.99 upbm affinity estimate (log intensity, higher = more binding, comparable within an allelic series); binding signal (CRX [5]): 8.05 upbm affinity estimate (log intensity, higher = more binding, comparable within an allelic series); binding signal (MSX2 [14]): 9.42 upbm affinity estimate (log intensity, higher = more binding, comparable within an allelic series); binding signal (ALX1 [15]): 6.31 upbm affinity estimate (log intensity, higher = more binding, comparable within an allelic series); binding signal (ALX1 [16]): 6.41 upbm affinity estimate (log intensity, higher = more binding, comparable within an allelic series); binding signal (MSX2 [17]): 9.46 upbm affinity estimate (log intensity, higher = more binding, comparable within an allelic series); binding signal (VAX1 [18]): 6.87 upbm affinity estimate (log intensity, higher = more binding, comparable within an allelic series); binding signal (MSX2 [19]): 9.5 upbm affinity estimate (log intensity, higher = more binding, comparable within an allelic series); binding signal (VAX1 [20]): 7.1 upbm affinity estimate (log intensity, higher = more binding, comparable within an allelic series); binding signal (CRX [6]): 8.16 upbm affinity estimate (log intensity, higher = more binding, comparable within an allelic series); binding signal (ALX1 [21]): 6.39 upbm affinity estimate (log intensity, higher = more binding, comparable within an allelic series); binding signal (VAX1 [22]): 7.05 upbm affinity estimate (log intensity, higher = more binding, comparable within an allelic series)

How did the binding signal (CRX [1]) turn out when AGGATTAG was run?
The binding signal was 13.5 upbm affinity estimate (log intensity, higher = more binding, comparable within an allelic series).

What about the binding signal (HOXA2 [23]) of the same sequence?
The binding signal was 9.36 upbm affinity estimate (log intensity, higher = more binding, comparable within an allelic series).

What about the binding signal (CRX [5]) of the same sequence?
Its binding signal is 13.5 upbm affinity estimate (log intensity, higher = more binding, comparable within an allelic series).

What about the binding signal (PITX2) of the same sequence?
The binding signal was 13.2 upbm affinity estimate (log intensity, higher = more binding, comparable within an allelic series).

What about the binding signal (HOXA2 [24]) of the same sequence?
Its binding signal is 10.7 upbm affinity estimate (log intensity, higher = more binding, comparable within an allelic series).

And the binding signal (CRX [6])?
Its binding signal is 13.3 upbm affinity estimate (log intensity, higher = more binding, comparable within an allelic series).

And the binding signal (HOXA2 [25])?
Its binding signal is 9.15 upbm affinity estimate (log intensity, higher = more binding, comparable within an allelic series).

How did the binding signal (CRX [1]) turn out when CCACGCCA was run?
The binding signal was 8.11 upbm affinity estimate (log intensity, higher = more binding, comparable within an allelic series).

And the binding signal (PAX4 [8])?
The binding signal was 9.43 upbm affinity estimate (log intensity, higher = more binding, comparable within an allelic series).

What about the binding signal (PAX4 [9]) of the same sequence?
Its binding signal is 9.33 upbm affinity estimate (log intensity, higher = more binding, comparable within an allelic series).

What about the binding signal (CRX [5]) of the same sequence?
The binding signal was 8.32 upbm affinity estimate (log intensity, higher = more binding, comparable within an allelic series).

What about the binding signal (PAX4 [10]) of the same sequence?
Its binding signal is 9.45 upbm affinity estimate (log intensity, higher = more binding, comparable within an allelic series).

What about the binding signal (PAX4 [11]) of the same sequence?
The binding signal was 9.5 upbm affinity estimate (log intensity, higher = more binding, comparable within an allelic series).

What about the binding signal (PAX4 [26]) of the same sequence?
The binding signal was 9.5 upbm affinity estimate (log intensity, higher = more binding, comparable within an allelic series).

And the binding signal (PAX4 [27])?
The binding signal was 9.53 upbm affinity estimate (log intensity, higher = more binding, comparable within an allelic series).

What about the binding signal (CRX [6]) of the same sequence?
Its binding signal is 8.24 upbm affinity estimate (log intensity, higher = more binding, comparable within an allelic series).

How did the binding signal (CRX [1]) turn out when AGCGTCCG was run?
Its binding signal is 8.29 upbm affinity estimate (log intensity, higher = more binding, comparable within an allelic series).

And the binding signal (HOXA7 [12])?
The binding signal was 8.2 upbm affinity estimate (log intensity, higher = more binding, comparable within an allelic series).

What about the binding signal (CRX [5]) of the same sequence?
The binding signal was 8.33 upbm affinity estimate (log intensity, higher = more binding, comparable within an allelic series).

And the binding signal (HOXA7 [13])?
Its binding signal is 8.37 upbm affinity estimate (log intensity, higher = more binding, comparable within an allelic series).

And the binding signal (CRX [6])?
The binding signal was 8.29 upbm affinity estimate (log intensity, higher = more binding, comparable within an allelic series).

For CTTACGAC, which binding signal (CRX [1]) is on record?
The binding signal was 10.1 upbm affinity estimate (log intensity, higher = more binding, comparable within an allelic series).

And the binding signal (CRX [5])?
Its binding signal is 10 upbm affinity estimate (log intensity, higher = more binding, comparable within an allelic series).

Which binding signal (CRX [1]) does the source give for GACGCGCC here?
Its binding signal is 8.22 upbm affinity estimate (log intensity, higher = more binding, comparable within an allelic series).

And the binding signal (NKX2-6)?
Its binding signal is 9.4 upbm affinity estimate (log intensity, higher = more binding, comparable within an allelic series).

What about the binding signal (CRX [5]) of the same sequence?
The binding signal was 8.15 upbm affinity estimate (log intensity, higher = more binding, comparable within an allelic series).

What about the binding signal (NKX3-2 [28]) of the same sequence?
The binding signal was 10.5 upbm affinity estimate (log intensity, higher = more binding, comparable within an allelic series).

And the binding signal (CRX [6])?
The binding signal was 8.22 upbm affinity estimate (log intensity, higher = more binding, comparable within an allelic series).

What about the binding signal (NKX3-2 [29]) of the same sequence?
Its binding signal is 10.5 upbm affinity estimate (log intensity, higher = more binding, comparable within an allelic series).

What does the source list for AATAATCC?
binding signal (CRX [1]): 13.4 upbm affinity estimate (log intensity, higher = more binding, comparable within an allelic series); binding signal (CRX [5]): 13.4 upbm affinity estimate (log intensity, higher = more binding, comparable within an allelic series); binding signal (PITX2): 13 upbm affinity estimate (log intensity, higher = more binding, comparable within an allelic series); binding signal (MSX2 [17]): 11.5 upbm affinity estimate (log intensity, higher = more binding, comparable within an allelic series); binding signal (MSX2 [19]): 11.3 upbm affinity estimate (log intensity, higher = more binding, comparable within an allelic series); binding signal (CRX [6]): 13.4 upbm affinity estimate (log intensity, higher = more binding, comparable within an allelic series)
